Measurements reported in PubChem BioAssay (EPA / NIEHS).
The source made the active and inactive calls. Rule for the calls: active = hit-call score of the fitted dose curve at least 0.9, where 1 is the maximum; inactive = score below 0.9.

Key:
[1] = biological target: Bile acid receptor (Homo sapiens) (UniProt Q96RI1); experiment: ATG_IR1_CIS: Attagene CIS-FACTORIAL HepG2 Assay for human Nuclear Receptor Subfamily 1 Group H Member 4 (NR1H4), IR1 submotif (AID 2282946); conditions: IR1 reporter transcription, actives raise or lower the signal
Bile acid receptor (Homo sapiens), sequence (Q96RI1 whole entry, looked up): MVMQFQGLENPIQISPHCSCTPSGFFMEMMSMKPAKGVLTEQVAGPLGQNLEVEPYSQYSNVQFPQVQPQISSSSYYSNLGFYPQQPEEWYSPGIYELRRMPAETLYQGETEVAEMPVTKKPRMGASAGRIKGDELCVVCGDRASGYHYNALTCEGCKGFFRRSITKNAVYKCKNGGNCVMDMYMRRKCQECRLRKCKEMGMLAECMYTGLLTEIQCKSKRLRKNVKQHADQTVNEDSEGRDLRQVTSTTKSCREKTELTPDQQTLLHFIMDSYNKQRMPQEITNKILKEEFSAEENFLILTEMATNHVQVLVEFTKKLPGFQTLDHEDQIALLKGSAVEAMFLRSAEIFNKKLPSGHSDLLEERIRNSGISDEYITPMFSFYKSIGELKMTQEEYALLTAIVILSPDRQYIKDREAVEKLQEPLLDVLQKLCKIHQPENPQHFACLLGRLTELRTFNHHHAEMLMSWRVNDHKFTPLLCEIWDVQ
Method in brief: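 Fluorescence of capillary-separated, HpaI-digested RT-PCR reporter products gave IR1-element mRNA induction in HepG2 cells 24 h after dosing. Endogenous transcription factors drove the cis-regulated reporters; activity was fitted bidirectionally against DMSO.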

[2] = ATG_GRE_CIS: Attagene CIS-FACTORIAL HepG2 Assay for human Glucocorticoid Response Elements (GRE) (AID 2282947); conditions: HepG2 GRE cis-reporter, Attagene multiplex mRNA; actives raise or lower the signal
Method in brief: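 Read-out: fluorescent reporter-transcript fragments separated by capillary electrophoresis after RT-PCR. Transiently transfected HepG2 cells carrying cis-element-driven reporter units were dosed for 24 h; gain or loss of signal fitted against DMSO control.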

[3] = ATG_ISRE_CIS: Attagene CIS-FACTORIAL HepG2 Assay for human Interferon Regulatory Factor 1 (IRF1) binding to an Interferon-Stimulated Response Element (ISRE) (AID 2282948); conditions: HepG2 ISRE cis-reporter (Attagene), mRNA transcription readout; actives raise or lower the signal
Method in brief: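 Multiplexed mRNA reporter readout in human liver HepG2 cells: cis-element-driven reporters transfected, compound added for 24 h, transcripts amplified, fluorescently labelled and sized by capillary electrophoresis; curve fitting bidirectional against DMSO.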

[4] = ATG_M_32_CIS: Attagene CIS-FACTORIAL HepG2 Assay for M32 Transcription Factor (Internal Marker) (AID 2282949); conditions: HepG2 Attagene cis-factorial M32 reporter, mRNA; actives raise or lower the signal;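 note: background control marker of the multiplexed CIS panel rather than a real target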
Method in brief: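 Using DMSO as baseline, bidirectional curve fits were applied to reporter mRNA signals. These came from transiently transfected HepG2 cells exposed for 24 h, with RNA analysed by RT-PCR, FAM primer extension, HpaI digestion and CE.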

[5] = ATG_M_06_CIS: Attagene CIS-FACTORIAL HepG2 Assay for M06 Transcription Factor (Internal Marker) (AID 2282950); conditions: HepG2 Attagene CIS-FACTORIAL M06 internal marker reporter; actives raise or lower the signal
Method in brief: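 One of many multiplexed endpoints: HepG2 reporter mRNA after 24 h dosing, detected by RT-PCR and capillary electrophoresis fluorescence; gain or loss of signal analysed against DMSO.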

[6] = biological target: Hypoxia-inducible factor 1-alpha (Homo sapiens) (UniProt Q16665); experiment: ATG_HIF1a_CIS: Attagene CIS-FACTORIAL HepG2 Assay for human Hypoxia Inducible Factor 1 (HIF1A) (AID 2282951); conditions: HepG2 Attagene cis-factorial HIF1a reporter transcription; actives raise or lower the signal
Hypoxia-inducible factor 1-alpha (Homo sapiens), sequence (Q16665 whole entry, looked up): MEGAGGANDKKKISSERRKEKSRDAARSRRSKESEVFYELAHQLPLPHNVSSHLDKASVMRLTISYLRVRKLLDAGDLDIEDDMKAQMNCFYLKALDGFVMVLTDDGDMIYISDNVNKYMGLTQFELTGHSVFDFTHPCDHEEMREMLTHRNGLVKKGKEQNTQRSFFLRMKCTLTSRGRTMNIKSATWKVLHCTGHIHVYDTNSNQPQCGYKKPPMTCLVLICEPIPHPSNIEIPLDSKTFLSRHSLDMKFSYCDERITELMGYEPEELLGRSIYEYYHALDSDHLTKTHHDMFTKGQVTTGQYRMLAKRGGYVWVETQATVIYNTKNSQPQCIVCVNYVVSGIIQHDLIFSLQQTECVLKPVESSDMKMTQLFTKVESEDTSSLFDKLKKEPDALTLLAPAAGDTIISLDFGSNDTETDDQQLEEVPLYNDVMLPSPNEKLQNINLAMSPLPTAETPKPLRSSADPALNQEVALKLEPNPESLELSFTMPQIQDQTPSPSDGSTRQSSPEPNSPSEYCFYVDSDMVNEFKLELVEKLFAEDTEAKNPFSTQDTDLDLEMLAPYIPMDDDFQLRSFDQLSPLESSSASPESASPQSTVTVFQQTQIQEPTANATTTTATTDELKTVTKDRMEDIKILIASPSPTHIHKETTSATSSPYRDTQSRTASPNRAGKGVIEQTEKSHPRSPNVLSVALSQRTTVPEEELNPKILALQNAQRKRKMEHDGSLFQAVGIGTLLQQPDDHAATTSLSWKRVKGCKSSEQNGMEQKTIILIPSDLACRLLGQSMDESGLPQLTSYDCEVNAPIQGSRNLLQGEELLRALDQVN
Method in brief: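 HepG2 cells transiently transfected with multiple cis-regulated reporter transcription units measure endogenous transcription factor activity. After 24 h exposure, reporter mRNA is quantified by RT-PCR with 6-FAM labelling, HpaI digestion and capillary electrophoresis. Bidirectional fitting against DMSO.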

[7] = biological target: Hepatocyte nuclear factor 6 (Homo sapiens) (UniProt Q9UBC0); experiment: ATG_HNF6_CIS: Attagene CIS-FACTORIAL HepG2 Assay for human Hepatocyte Nuclear Factor 6 (HNF6) (AID 2282952); conditions: HepG2 Attagene cis-factorial HNF6 reporter transcription; actives raise or lower the signal
Hepatocyte nuclear factor 6 (Homo sapiens), sequence (Q9UBC0 whole entry, looked up, the tested form may be a part): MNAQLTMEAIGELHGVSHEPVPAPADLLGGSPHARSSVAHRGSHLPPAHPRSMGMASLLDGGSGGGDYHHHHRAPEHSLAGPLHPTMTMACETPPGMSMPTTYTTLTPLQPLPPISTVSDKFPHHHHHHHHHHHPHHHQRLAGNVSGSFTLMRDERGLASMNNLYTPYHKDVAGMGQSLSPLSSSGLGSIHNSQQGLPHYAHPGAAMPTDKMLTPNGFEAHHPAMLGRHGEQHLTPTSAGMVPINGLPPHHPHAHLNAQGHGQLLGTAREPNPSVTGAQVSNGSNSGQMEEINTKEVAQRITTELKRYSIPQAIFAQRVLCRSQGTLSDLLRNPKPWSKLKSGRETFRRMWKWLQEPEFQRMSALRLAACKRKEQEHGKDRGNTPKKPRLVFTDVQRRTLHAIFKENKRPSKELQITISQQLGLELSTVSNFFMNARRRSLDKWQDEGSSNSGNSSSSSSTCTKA
Method in brief: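 Using cis-element reporters in HepG2 liver cells, the assay tracks endogenous factor-driven transcription 24 h post-dosing. Signal comes from 6-FAM-labelled, HpaI-digested RT-PCR fragments, with gain or loss scored against DMSO.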

[8] = biological target: Heat shock factor protein 1 (Homo sapiens) (UniProt Q00613); experiment: ATG_HSE_CIS: Attagene CIS-FACTORIAL HepG2 Assay for human Heat Shock Transcription Factor 1 (HSE) (AID 2282953); conditions: HepG2 HSE cis-reporter, Attagene RNA transcription; actives raise or lower the signal
Heat shock factor protein 1 (Homo sapiens), sequence (Q00613 whole entry, looked up): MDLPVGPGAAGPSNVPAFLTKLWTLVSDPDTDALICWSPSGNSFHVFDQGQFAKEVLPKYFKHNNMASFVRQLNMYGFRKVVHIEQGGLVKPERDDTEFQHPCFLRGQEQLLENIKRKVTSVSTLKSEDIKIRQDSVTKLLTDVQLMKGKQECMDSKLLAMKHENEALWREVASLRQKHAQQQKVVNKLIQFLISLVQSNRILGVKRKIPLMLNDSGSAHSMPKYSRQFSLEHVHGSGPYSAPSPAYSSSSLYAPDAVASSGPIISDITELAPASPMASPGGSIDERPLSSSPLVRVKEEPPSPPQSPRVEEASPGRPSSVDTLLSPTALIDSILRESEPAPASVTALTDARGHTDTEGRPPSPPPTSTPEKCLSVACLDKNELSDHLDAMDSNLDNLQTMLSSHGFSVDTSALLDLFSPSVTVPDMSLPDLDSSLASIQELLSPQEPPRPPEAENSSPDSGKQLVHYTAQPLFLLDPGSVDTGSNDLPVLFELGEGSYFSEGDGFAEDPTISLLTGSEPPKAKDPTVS
Method in brief: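 Using HepG2 with transfected cis-driven reporter constructs, compound effects on endogenous factor activity are scored as reporter mRNA change at 24 h. Detection: RT-PCR, HpaI digestion, capillary electrophoresis; bidirectional fitting to DMSO.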

[9] = ATG_MRE_CIS: Attagene CIS-FACTORIAL HepG2 Assay for human Metal Responsive Element (MRE) (AID 2282954); conditions: HepG2 MRE cis-reporter transcription, Attagene multiplex; actives raise or lower the signal
Method in brief: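 RT-PCR/capillary electrophoresis readout of reporter mRNA, 24 h post-dosing, in HepG2 cells transfected with multiplexed cis-regulated reporter constructs. Gain or loss of signal fitted bidirectionally against DMSO baseline.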

[10] = biological target: Paired box protein Pax-6 (Homo sapiens) (UniProt P26367); experiment: ATG_Pax6_CIS: Attagene CIS-FACTORIAL HepG2 Assay for human Paired Box 6 (PAX6) (AID 2282956); conditions: HepG2 CIS-FACTORIAL PAX6 reporter transcription, RNA readout; actives raise or lower the signal
Paired box protein Pax-6 (Homo sapiens), sequence (P26367 whole entry, looked up): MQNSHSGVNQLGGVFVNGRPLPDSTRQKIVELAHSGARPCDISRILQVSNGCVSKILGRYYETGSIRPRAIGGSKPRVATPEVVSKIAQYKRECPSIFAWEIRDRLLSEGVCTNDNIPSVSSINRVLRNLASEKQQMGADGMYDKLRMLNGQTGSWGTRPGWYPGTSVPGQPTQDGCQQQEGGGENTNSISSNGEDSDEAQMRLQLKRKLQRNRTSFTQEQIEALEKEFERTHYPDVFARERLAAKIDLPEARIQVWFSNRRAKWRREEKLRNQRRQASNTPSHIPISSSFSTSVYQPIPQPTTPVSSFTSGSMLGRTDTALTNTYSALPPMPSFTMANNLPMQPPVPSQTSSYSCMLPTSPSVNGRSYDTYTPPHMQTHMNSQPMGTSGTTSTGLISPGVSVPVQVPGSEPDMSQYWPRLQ
Method in brief: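 Fluorescent RT-PCR products separated by capillary electrophoresis report PAX6-linked promoter mRNA in HepG2 cells 24 h post-dose. Curves fitted bidirectionally, DMSO as negative control.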

[11] = ATG_PXRE_CIS: Attagene CIS-FACTORIAL HepG2 Assay for human Pregnane X Receptor Element (PXRE) (AID 2282957); conditions: HepG2 Attagene CIS-FACTORIAL PXRE reporter, mRNA; actives raise or lower the signal
Method in brief: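 Using HepG2 transfected with multiple reporter transcription units, endogenous factor-driven transcription was scored as reporter mRNA after 24 h exposure.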

[12] = ATG_PPRE_CIS: Attagene CIS-FACTORIAL HepG2 Assay for human Peroxisome Proliferator-activated Response Element (PPRE) (AID 2282958); conditions: HepG2 PPRE cis-element reporter, Attagene transcription factor profiling; actives raise or lower the signal
Method in brief: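 HepG2 cells are transiently transfected with multiplexed cis-promoter reporter units to report endogenous PPAR activity. After 24 h dosing, reporter mRNA is read by RT-PCR and capillary electrophoresis. Fitting is bidirectional against DMSO.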

[13] = ATG_RORE_CIS: Attagene CIS-FACTORIAL HepG2 Assay for human RAR-related Orphan Receptor Element (RORE) (AID 2282959); conditions: HepG2 Attagene cis-factorial RORE reporter, mRNA; actives raise or lower the signal
Method in brief: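 HepG2 cells carrying transiently transfected cis-regulated reporter units; RORE-driven reporter mRNA quantified 24 h post-dosing by RT-PCR, 6-FAM primer extension, HpaI digestion and capillary electrophoresis. Bidirectional fit versus DMSO.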

[14] = ATG_Sox_CIS: Attagene CIS-FACTORIAL HepG2 Assay for human SRY-box transcription factor (SOX) (AID 2282960); conditions: HepG2 Attagene cis-factorial SOX reporter, mRNA; actives raise or lower the signal
Method in brief: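 HepG2 cells transiently transfected with multiple cis-regulated reporter units, then dosed for 24 h. Reporter mRNA quantified by RT-PCR, fluorescent labelling, HpaI digestion and capillary electrophoresis; bidirectional fit versus DMSO.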

[15] = biological target: Transcription factor Sp1 (Homo sapiens) (UniProt P08047); experiment: ATG_Sp1_CIS: Attagene CIS-FACTORIAL HepG2 Assay for human Specificity Protein 1 (Sp1) (AID 2282961); conditions: HepG2 Sp1 cis-reporter transcription, actives raise or lower the signal
Transcription factor Sp1 (Homo sapiens), sequence (P08047 whole entry, looked up): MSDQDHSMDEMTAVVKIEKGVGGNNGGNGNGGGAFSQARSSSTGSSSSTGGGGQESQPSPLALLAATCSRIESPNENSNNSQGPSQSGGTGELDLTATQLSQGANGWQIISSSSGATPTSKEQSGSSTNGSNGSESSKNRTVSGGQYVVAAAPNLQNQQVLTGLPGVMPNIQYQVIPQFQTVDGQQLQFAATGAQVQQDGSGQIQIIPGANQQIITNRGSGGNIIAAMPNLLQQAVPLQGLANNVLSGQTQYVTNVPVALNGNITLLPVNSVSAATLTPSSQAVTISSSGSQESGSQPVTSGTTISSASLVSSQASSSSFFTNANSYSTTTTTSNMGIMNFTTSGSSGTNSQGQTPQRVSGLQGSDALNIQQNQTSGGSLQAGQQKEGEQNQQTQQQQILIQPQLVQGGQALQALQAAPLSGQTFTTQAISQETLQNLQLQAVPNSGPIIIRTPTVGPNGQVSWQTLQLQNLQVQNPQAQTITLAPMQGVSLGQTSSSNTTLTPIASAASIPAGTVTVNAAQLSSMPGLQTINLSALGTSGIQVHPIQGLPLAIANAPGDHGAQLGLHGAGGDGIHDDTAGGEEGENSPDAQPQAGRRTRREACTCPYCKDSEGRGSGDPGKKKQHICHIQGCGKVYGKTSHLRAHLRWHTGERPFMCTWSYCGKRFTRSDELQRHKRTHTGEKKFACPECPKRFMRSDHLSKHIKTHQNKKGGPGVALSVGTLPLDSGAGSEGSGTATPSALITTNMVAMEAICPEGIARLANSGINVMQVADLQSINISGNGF
Method in brief: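 HepG2 cells transiently transfected with multiplexed cis-regulated reporter constructs, chemical exposure 24 h. Reporter mRNA quantified by RT-PCR with capillary electrophoresis; bidirectional fit relative to DMSO.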

[16] = ATG_SREBP_CIS: Attagene CIS-FACTORIAL HepG2 Assay for human Sterol Regulatory Element Binding (SREBP) (AID 2282962); conditions: HepG2 Attagene cis-factorial SREBP reporter, mRNA; actives raise or lower the signal
Method in brief: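 Endogenous factor activity is measured in HepG2 through multiplexed reporter units under cis-element control. Following a 24 h incubation, reporter transcripts are reverse-transcribed, PCR-amplified and sized by capillary electrophoresis; activity is fitted in both directions relative to DMSO.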

[17] = biological target: Signal transducer and activator of transcription 3 (Homo sapiens) (UniProt P40763); experiment: ATG_STAT3_CIS: Attagene CIS-FACTORIAL HepG2 Assay for human Signal Transducer and Activator of Transcription 3 (STAT3) (AID 2282963); conditions: HepG2, Attagene cis-factorial STAT3 reporter transcription; actives raise or lower the signal
Signal transducer and activator of transcription 3 (Homo sapiens), sequence (P40763 whole entry, looked up, the tested form may be a part): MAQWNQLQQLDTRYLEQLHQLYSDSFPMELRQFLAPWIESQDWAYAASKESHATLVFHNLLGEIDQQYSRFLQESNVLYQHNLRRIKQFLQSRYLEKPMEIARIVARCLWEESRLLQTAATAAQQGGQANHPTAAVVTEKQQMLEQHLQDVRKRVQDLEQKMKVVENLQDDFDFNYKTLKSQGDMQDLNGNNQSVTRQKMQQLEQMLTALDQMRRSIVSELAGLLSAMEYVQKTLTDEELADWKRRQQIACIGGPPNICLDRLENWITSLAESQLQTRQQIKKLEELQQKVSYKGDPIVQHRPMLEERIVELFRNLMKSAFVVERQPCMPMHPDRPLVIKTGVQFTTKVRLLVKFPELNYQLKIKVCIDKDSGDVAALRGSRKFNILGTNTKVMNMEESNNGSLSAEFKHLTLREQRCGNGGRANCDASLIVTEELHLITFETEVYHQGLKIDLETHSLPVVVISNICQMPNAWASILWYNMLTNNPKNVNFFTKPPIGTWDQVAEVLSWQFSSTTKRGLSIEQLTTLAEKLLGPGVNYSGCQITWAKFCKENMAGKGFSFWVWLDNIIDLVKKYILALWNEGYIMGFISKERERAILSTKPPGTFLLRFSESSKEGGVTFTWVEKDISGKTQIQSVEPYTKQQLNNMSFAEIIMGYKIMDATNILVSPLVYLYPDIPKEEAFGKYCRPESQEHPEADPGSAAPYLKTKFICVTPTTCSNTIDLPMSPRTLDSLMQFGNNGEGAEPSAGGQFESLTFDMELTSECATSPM
Method in brief: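 Readout: fluorescent reporter mRNA fragments resolved by capillary electrophoresis. Setup: HepG2 transfected with MRTUs reporting endogenous transcription-factor activity, dosed 24 h. Gain or loss of signal fitted bidirectionally against DMSO control.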

[18] = ATG_TA_CIS: Attagene CIS-FACTORIAL HepG2 Assay for human TA Basal Promoter (AID 2282964); conditions: HepG2 Attagene CIS-factorial TA basal promoter reporter; actives raise or lower the signal
Method in brief: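 Transient MRTU transfection of HepG2 preceded 24 h compound exposure. Reporter mRNA levels were then read by RT-PCR with capillary electrophoresis, and this background-control endpoint was fitted bidirectionally to DMSO.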

[19] = ATG_PBREM_CIS: Attagene CIS-FACTORIAL HepG2 Assay for human Phenobarbital-responsive Enhancer Module (PBREM) (AID 2282955); conditions: HepG2 PBREM cis-reporter, Attagene multiplexed transcription; actives raise or lower the signal
Method in brief: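 HepG2 cells transiently transfected with multiple cis-regulated reporter units measure endogenous transcription factor activity; 24 h compound exposure. Reporter mRNA quantified by RT-PCR, fluorescent labelling, HpaI digestion and capillary electrophoresis; bidirectional fit versus DMSO.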

Measured: AC50

CCCCCCCCCCCCCc1ccccc1
not listed: [19]
inactive: all other assays above

CC=C(C)C(C)=O
active: [11] 8.49 µM
not listed: [1] | [18]
inactive: all other assays above

CC(=O)OCC=C(C)C
active: [11] 52.1 µM
not listed: [1] | [7] | [15] | [16] | [18]
inactive: all other assays above

CCCCCCCCCCCC(=O)N(C)CC(=O)O
active: [12] 8.09 µM | [13] 19.6 µM
not listed: [1] | [7] | [10] | [16] | [17] | [19]
inactive: all other assays above

O=C(O)CCC(=O)O
not listed: [2]
inactive: all other assays above

O=C1CCCCC1C1CCCCC1 (centres undefined)
active: [11] 27.3 µM
not listed: [1] | [19]
inactive: all other assays above

CC(=O)OC1CCCCC1
not listed: [17] | [19]
inactive: all other assays above

CCC(C)C(=O)OCCc1ccccc1 (centres undefined)
not listed: [7] | [15]
inactive: all other assays above

Clc1cc(Cl)c(Cl)c(Cl)c1Cl
active: [6] 27.7 µM | [19] 66.2 µM | [11] 27.6 µM
not listed: [1] | [10] | [12] | [15]
inactive: all other assays above

CC1=NN(c2ccc(S(=O)(=O)O)cc2)C(=O)C1N=Nc1ccccc1 (centres undefined)
active: [11] 100 µM
not listed: [1]
inactive: all other assays above
